# Results filed as inconclusive are left out. Values without a mark were called inactive. Activity calls are given as the source filed them. The call rests on the fitted dose curve; in most records, active means well fitted inhibition curve with a large enough effect; inconclusive means small, poorly fitted or top-dose-only effect; inactive means no such curve, though single readings can be large or run the other way. *1 amine or outer side, *2 acyl side, *3 side chain or, on linkers, in order; H or OH if unused. Where a SMILES comes first, the peptide text is derived from it. Bridges are numbered along the chain shown (N, C = ends). X6 = O=C(CCC[*:2])[*:1]
# System: Zika virus NS2B-NS3 protease (unlinked complex)
# Experiment: Primary screen GU Rhodamine qHTS for Zika virus inhibitors: Unlinked NS2B-NS3 protease assay (AID 1347159); further: nearly all actives have a fitted effect of over 60% in size
# Conditions: Recombinant ZIKV NS2B-NS3 protease, Rhodamine110 substrate fluorescence; series mostly up to 107 µM; activity change, negative = inhibition: at the top concentration
# Procedure, shortened: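 Compounds, tested up to 114 microM, were incubated for 15 minutes with 25 nM unlinked NS2B-NS3 protease at pH 8.0. Cleavage of 1.5 microM Rhodamine110 substrate was then followed by fluorescence for 15 minutes.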
# On the % scale 0 is the no-effect control and ±100 the full control effect; potency means the concentration at half of the fitted maximal effect.
Structure (SMILES),Potency,"activity change, negative = inhibition"
COc1cc(-c2cccc(O)c2)cc2c1OCO2,35.5 µM (active),
C=CC(C)(O)CC/C=C(\C)C(=O)OCC1OC(OC2CCC3(C)C(CCC4(C)C3CC=C3C5CC(C)(C)C(O)CC5(C(=O)O)CCC34C)C2(C)C)C(O)C(OC2OC(CO)C(O)C(OC3OC(CO)C(O)C(OC4OC(COC5OC(CO)C(O)C(O)C5O)C(O)C(O)C4O)C3O)C2O)C1O (stereo not drawn),,5.91% [at 19.1 µM]
CC(=O)O[C@H]1CC[C@@]2(CI)C(=CC[C@@H]3[C@@H]2CC[C@]2(C)[C@@H]([C@H](C)CCCC(C)C)CC[C@@H]32)C1,,13.5% [at 19.1 µM]
O=c1c2ccccc2nc2n1CCC2O (stereo not drawn),,-8.23% [at 171 µM]
O=C(O)c1cc(O[C@@H]2O[C@H](CO[C@@H]3OC[C@@H](O)[C@H](O)[C@H]3O)[C@@H](O)[C@H](O)[C@H]2O)c2ccccc2c1O,,-17.1% [at 57.1 µM]
CC(=O)O[C@H](C[C@@H](C)[C@H]1C(=O)[C@H](O)[C@@]2(C)[C@@H]3CCC4C(C)(C)[C@@H](O[C@@H]5OC[C@H](O)[C@H](O)[C@H]5O)CC[C@@]45C[C@@]35CC[C@]12C)[C@@H]1OC1(C)C (stereo partly drawn),,-7.25% [at 32.5 µM]
C=C(C)[C@@H](C)[C@H]1O[C@]23C[C@]4(CO2)C(CCC2[C@@]5(C)CC[C@H](O[C@@H]6OC[C@H](O)[C@H](O[C@@H]7O[C@H](CO)[C@@H](O)[C@H](O)[C@H]7O)[C@H]6O[C@@H]6O[C@@H](CO)[C@H](O)[C@H]6O)C(C)(C)C5CC[C@]24C)C3[C@@](C)(O)[C@@H]1OC(C)=O (stereo partly drawn),,-24.2% [at 32.5 µM]
CC[C@H](C)[C@@H]1NC(=O)[C@H](Cc2ccc(OC)cc2)NC(=O)CCCSC[C@@H](C(=O)N2CCC[C@H]2C(=O)N[C@@H](CC(C)C)C(=O)NCC(N)=O)NC(=O)[C@H](CC(N)=O)NC(=O)[C@H](CCC(N)=O)NC1=O (Y(Me)IQNCPLG-NH2; linker N-5 via X6),,0%

# From PubChem BioAssay (NCATS)
